{"source": "PubChem BioAssay AID1508621", "about": "(National Center for Advancing Translational Sciences (NCATS), 2021)", "note": "Inconclusive results are not listed. Unmarked numbers belong to inactive results. The source made the active and inactive calls. The call rests on the fitted dose curve; in most records, active means well fitted inhibition curve with a large enough effect; inconclusive means small, poorly fitted or top-dose-only effect; inactive means no such curve, though single readings can be large or run the other way. Potency means the concentration at half of the fitted maximal effect.", "data": [{"experiment": "Confirmatory qHTS for Identification of Small Molecule Inhibitors of Huntingtin Promoter Activity; further: nearly all actives have a fitted effect of over 65% in size", "settings": "HEK293 HTT promoter firefly luciferase reporter, 24 h; series mostly up to 57.5 µM; activity change, negative = inhibition: at the top concentration", "source_text": "Assay Provider: Russell L. Margolis M.D.\nDepartment Neurology, Johns Hopkins University School of Medicine, Baltimore, MD\nHuntington's Disease (HD) is a neurodegenerative disorder caused by a CAG repeat expansion in exon 1 of huntingtin (HTT). While there are currently no disease-modifying treatments for HD, recent efforts have focused on development of nucleotide-based therapeutics to lower HTT expression. As an alternative to siRNA or oligonucleotide methods, we hypothesized that suppression of HTT expression might be accomplished by small molecules that either (1) directly decrease HTT expression by suppressing HTT promoter activity or (2) indirectly decrease HTT expression by increasing the promoter activity of HTT-AS, the gene antisense to HTT that appears to inhibit expression of HTT.\nWe developed and employed a high throughput screen for modifiers of HTT and HTT-AS promoter activity using luminescent reporter HEK293 cells; of the 52,041 compounds tested, we identified 898 replicable hits. We used a rigorous stepwise approach to assess compound toxicity and the capacity of the compounds to specifically lower huntingtin protein in 5 different cell lines, including HEK293 cells, HD lymphoblastoid cells, mouse primary neurons, HD iPSCs differentiated into cortical-like neurons, and HD hESCs. We found no compounds which were able to lower huntingtin without lowering cell viability in all assays, though the potential efficacy of a few compounds at non-toxic doses could not be excluded.\nSEQUENCE No. (1, 2, 3, etc.); […] (e.g., Cells, Incubation, Reagent, etc.); VALUE and DESCRIPTION.\n1; Reagent; 4 uL; 2,500 Hek293 luciferase reporter cells per wells\n3; Compound; 23 nL; Control inhibitor / compound library\n5; Reagent; 2.5 uL; Firefly Luc reagent; Dual-Glo Luciferase Reporter Assay System (Promega)\n6; Time; 10 min; room temperature incubation\n7; Detection; Luminescence; FLuc\nNOTES (numbers refer to sequence above)\n1; High-throughput screening, measuring luminescence from a Hek293 luciferase reporter, was performed in 1,536 well white-walled tissue-culture treated plates. 2,500 cells were plated in 4 uL of Opti-MEM per well using a Multidrop Combi Reagent Dispenser (ThermoFisher).\n2; Assay plates were cultured for 24 hours.\n3; Control inhibitor (PTC124; final concentration of 50 uM) and compound library (at final concentrations of 460 nM - 57.5 uM) were added to the assay plate using the Kalypsis Pintool Robotic System equipped with 1536 pinheads.\n4; Cells were then incubated for 24 hours at 37C prior to luminescence measurements.\n5; In all cases, luminescence was measured using the Dual-Glo Luciferase Reporter Assay System (Promega) following the manufacturer's instructions.\n6; Room temperature incubation.\n7; Luminescence signal was obtained using the PerkinElmer ViewLux plate reader. Results were normalized to vehicle control (0% activity) and zero RLU (-100% activity).", "units": {"activity change, negative = inhibition": "%"}, "values": [{"smiles": "CCOC(=O)C1CCN(C(=O)Cn2c(-c3cccs3)cc3cc(Cl)ccc32)CC1", "activity change, negative = inhibition": -21.2}, {"smiles": "O=C(NCCC1=CCCCC1)c1ccc2c(c1)N(Cc1cccc(Cl)c1)C(=O)c1ccccc1S2(=O)=O", "activity change, negative = inhibition": -7.04}, {"smiles": "COc1ccc(Cn2c(CO)cnc2SCc2ccc(F)cc2)cc1", "activity change, negative = inhibition": -8.93}, {"smiles": "CCOC(=O)c1ccc(N2C(=O)c3[nH]nc(-c4ccccc4)c3C2c2cccs2)cc1", "note": "(stereo not given)", "Potency": "13.5 µM (active)"}, {"smiles": "O=C(CN(c1cccc(C(F)(F)F)c1)S(=O)(=O)c1ccccc1)Nc1cccc(Cl)c1", "Potency": "26.9 µM (active)"}, {"smiles": "O=C(C=Cc1ccc(CN(CCO)CCc2c[nH]c3ccccc23)cc1)NO", "activity change, negative = inhibition": 335}, {"smiles": "N#CC[C@H](C1CCCC1)n1cc(-c2ncnc3[nH]ccc23)cn1", "activity change, negative = inhibition": 4.44}, {"smiles": "COc1ccc(S(=O)(=O)Nc2cc3c(cc2NCc2ccccc2)n(C)c(=O)n3C)cc1OC", "activity change, negative = inhibition": 53.8}, {"smiles": "O=C(NCc1ccccc1)c1cc2ccc3cccnc3c2[nH]1", "activity change, negative = inhibition": 51.7}, {"smiles": "Cc1ccc(C2=CC(c3ccc(Cl)cc3)n3nc(-c4ccc(C)cc4)nc3N2)cc1", "note": "(stereo not given)", "activity change, negative = inhibition": -24.2}, {"smiles": "CCc1ccc2c(c1)-c1ccccc1S(=O)(=O)N2CC(=O)N1CCCCC1", "activity change, negative = inhibition": 39.9}, {"smiles": "Cc1cccc(S(=O)(=O)Nc2cccc(-c3ccc(N4CCCCC4)nn3)c2)c1", "activity change, negative = inhibition": -15.6}, {"smiles": "O=C(NCc1cccs1)c1ccc(Cn2c(SCc3ccc(F)cc3)nc3cccnc32)cc1", "activity change, negative = inhibition": -22.4}, {"smiles": "N#CCNC(=O)c1ccc(-c2ccnc(Nc3ccc(N4CCOCC4)cc3)n2)cc1", "activity change, negative = inhibition": -12.3}, {"smiles": "Cn1c(NCCN(CCO)CCCc2ccc([N+](=O)[O-])cc2)cc(=O)n(C)c1=O", "activity change, negative = inhibition": -2.78}, {"smiles": "Cc1ccc(CNC(=O)c2c(Nc3c(C)cccc3C)sc(C(=O)c3ccccc3)c2N)cc1", "Potency": "9.53 µM (active)"}, {"smiles": "CCOC(=O)c1ccc(C#Cc2ccc3c(c2)C(C)(C)CCS3)nc1", "activity change, negative = inhibition": -21.2}, {"smiles": "CCc1ccc2c(c1)-c1ccccc1S(=O)(=O)N2CC(=O)N1CCC(C)CC1", "activity change, negative = inhibition": 39.3}, {"smiles": "CC(=O)N1CCCc2cc(S(=O)(=O)N3CCCC(C(=O)N4CCN(c5ccccc5)CC4)C3)ccc21", "note": "(stereo not given)", "Potency": "9.53 µM (active)"}, {"smiles": "COc1cc(OC)cc(C(=O)Nc2c(C(=O)Nc3ccc(F)cc3)oc3ccccc23)c1", "activity change, negative = inhibition": -6.52}, {"smiles": "O=C(C=Cc1ccc(O)cc1)c1ccc(O)cc1O", "activity change, negative = inhibition": 20}, {"smiles": "CCS(=O)(=O)c1ncc(Cl)c(C(=O)NCc2ccc(OC)cc2)n1", "Potency": "19 µM (active)"}, {"smiles": "COc1ccc(S(=O)(=O)c2cc3cc(C(C)(C)C)cc(O)c3oc2=O)cc1", "activity change, negative = inhibition": -18.7}, {"smiles": "CCOc1ccc(C(=O)Nc2ccc(S(=O)(=O)N3CCCCC3c3cccnc3)cc2)cc1", "note": "(stereo not given)", "Potency": "21.3 µM (active)"}, {"smiles": "CCS(=O)(=O)c1oc(-c2ccc(F)cc2)nc1S(=O)(=O)c1ccc(Br)cc1", "activity change, negative = inhibition": 0.217}, {"smiles": "CCN(Cc1ccccc1)C(=O)c1cc(-c2ccccc2)n[nH]1", "activity change, negative = inhibition": 57.6}, {"smiles": "Cc1ccc(N2C(=O)C(CC(=O)Nc3ccccc3)N(CCC3=CCCCC3)C2=O)cc1", "note": "(stereo not given)", "activity change, negative = inhibition": -1.96}, {"smiles": "CC(C)Oc1ccc(C(=O)N(Cc2ccco2)c2ccccn2)cc1", "activity change, negative = inhibition": 52.2}, {"smiles": "COc1cccc(N2CCN(C(=O)c3ccc4nc(N5CCC(C)CC5)sc4c3)CC2)c1", "Potency": "8.49 µM (active)"}, {"smiles": "CN1C(=O)c2ccccc2Sc2ccc(NC(=O)NCc3ccc(Cl)cc3)cc21", "Potency": "23.9 µM (active)"}, {"smiles": "O=c1cc(-c2ccccc2)oc2cc(O)cc(O)c12", "activity change, negative = inhibition": -0.597}, {"smiles": "Cc1ccc(C)c(OCCCC(C)(C)C(=O)O)c1", "activity change, negative = inhibition": -5.05}, {"smiles": "Cc1ccccc1Cn1c(=O)n(Cc2ccco2)c(=O)c2oc3ccccc3c21", "activity change, negative = inhibition": -9.16}, {"smiles": "Cc1ccccc1OCC(=O)Nc1ccccc1C(=O)OCc1cc(=O)n2c(C)csc2n1", "activity change, negative = inhibition": -16.3}, {"smiles": "CCN(CCCNC(=O)c1cc2cc3ccc(C)cc3nc2s1)c1ccccc1", "activity change, negative = inhibition": -14.1}, {"smiles": "CN(C)Cc1c(C(=O)NCCOc2ccc(C(=O)NO)cc2)oc2ccccc12", "activity change, negative = inhibition": 455}, {"smiles": "CCCCc1nc2cc(C=CC(=O)NO)ccc2n1CCN(CC)CC", "activity change, negative = inhibition": 486}, {"smiles": "O=C(O)c1cc(-n2c(/C=C\\c3ccc(F)cc3)nc3ccccc3c2=O)ccc1Cl", "activity change, negative = inhibition": 17.8}, {"smiles": "CCOc1ccc(C2=C(C(=O)CC)Sc3nncn3N2C(=O)CC)cc1", "activity change, negative = inhibition": -23.9}, {"smiles": "CO[C@H]1C=CC=C(C)C(=O)NC2=CC(=O)C(NCCN(C)C)=C(C[C@@H](C)C[C@H](OC)[C@@H](O)[C@@H](C)C=C(C)[C@@H]1OC(N)=O)C2=O", "activity change, negative = inhibition": 10.9}]}]}
